Shown are actives, neighbours in structure and some others; about 0.99% of the full set was active somewhere.
AmpC detergent = AmpC beta-lactamase inhibition with detergent present | P00811 | AmpC hydrolysis of nitrocefin, absorbance 480 nm, 0.01% Triton | Potency, µM (top dose mostly 114 µM), actives largely listed as inhibitors | hit rate 0.041% among 370,000 | AID 485294; further: nearly all actives have a fitted effect of over 25% in size
Target sequence (P00811 whole entry, looked up): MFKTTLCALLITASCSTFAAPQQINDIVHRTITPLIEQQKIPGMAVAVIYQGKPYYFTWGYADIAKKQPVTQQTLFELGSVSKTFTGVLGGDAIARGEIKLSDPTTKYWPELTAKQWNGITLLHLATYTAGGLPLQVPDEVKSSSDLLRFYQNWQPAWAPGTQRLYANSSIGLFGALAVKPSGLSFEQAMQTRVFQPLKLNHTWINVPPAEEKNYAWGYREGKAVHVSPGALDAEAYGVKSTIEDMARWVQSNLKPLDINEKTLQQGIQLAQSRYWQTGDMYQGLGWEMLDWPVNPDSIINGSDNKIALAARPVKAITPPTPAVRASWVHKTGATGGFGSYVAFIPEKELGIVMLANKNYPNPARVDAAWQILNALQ
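20 mM phosphate pH 7.0 + 0.01% (detergent screen) or 0.0001% Triton X-100; 5.3 nM AmpC reagent; cpd preinc 15 min RT; nitrocefin (800 uM stock) to start; A480 q20 s × 4 min; Activity was normalised to no-enzyme and no-compound control wells.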
AmpC inh no detg = blocks E. coli AmpC beta-lactamase in detergent-free assay; P00811; AmpC nitrocefin hydrolysis, absorbance 480 nm, 0.0001% Triton; Potency, µM (doses to about 57.1 µM), most hits filed as inhibitors; hit rate 0.52% among 330,000; AID 485341; further: nearly all actives have a fitted effect of over 20% in size
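AmpC (5.3 nM in the dispensed reagent) in 20 mM phosphate pH 7.0 with 0.01% (detergent screen) or 0.0001% Triton X-100 was preincubated with compounds for 15 min at room temperature. Nitrocefin was then added from an 800 uM solution, and hydrolysis was followed at 480 nm.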
SARS PLP yeast = SARS-CoV PLP inhibition in yeast; Potency, µM (doses to about 32.9 µM), hits mostly activators; hit rate 0.19% among 330,000; AID 485353; S. cerevisiae expressing SARS-CoV PLpro, growth rescue; calls by dose curve; further: nearly all actives have a fitted effect of over 55% in size
NS1 function inh = inhibitors of influenza NS1 protein function | Potency, µM (titrated, usually from 46.1 µM) | hit rate 0.4% among 270,000 | AID 2326; calls by dose curve; further: actives are rising curves; nearly all actives have a fitted effect of over 50% in size
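Growth recovery, yeast-based: influenza A NS1 expressed in S. cerevisiae causes slow growth, and suppressors are detected by OD600. The parent strain without NS1 is used as positive control.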
AMA1 RON2 block = disrupts binding of P. falciparum AMA1 to RON2; AlphaScreen AMA1-biotinylated RON2 peptide binding; Potency, µM (highest dose often 58.2 µM), hits mostly inhibitors; hit rate 0.2% among 360,000; further: nearly all actives have a fitted effect of over 45% in size
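AMA1 (3D7) with his tag at 25 nM final met compounds first, then biotinylated RON2 peptide at 25 nM; detection used donor plus acceptor beads, 10 µg/mL apiece, read by AlphaScreen after 30 min at room temperature.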
Hits are given with their value; i = inactive; ? = inconclusive; nt = no result given. Unless noted, the call rests on the fitted dose curve; in most records, active means well fitted curve in the direction sought with a large enough effect; inconclusive means small, poorly fitted or top-dose-only effect, or another doubt; inactive means no such curve, though single readings can be large; an effect the other way counts as inactive or inconclusive.

SMILES | AmpC detergent | AmpC inh no detg | SARS PLP yeast | NS1 function inh | AMA1 RON2 block
NS(=O)(=O)C[C-]1C=C[CH]([Sb-]([Cl])([Cl])([Cl])([Cl])[Cl])C=C1.c1ccncc1 (stereo not given) | nt | nt | nt | i | nt
CCc1nnc(NC(=O)CC(CN(C)S(=O)(=O)c2ccccc2)c2ccccc2)s1 (stereo not given) | ? | 40µM | i | i | i
Cc1cccc(NC(=S)N=Nc2c(O)[nH]c3ccccc23)c1 | ? | 32µM | i | i | i
Cc1cc2oc(=O)cc(CSc3nc(N)cc(N)n3)c2cc1C(C)C | i | 2.8µM | i | i | i
O=C(O)C[C@H]1NCc2cc3ccccc3nc21 | nt | nt | nt | i | nt
Cc1cc(C(=O)N/N=C/c2ccc([N+](=O)[O-])cc2)c2ccccc2n1 | i | i | i | i | i
Cc1ccc(NC(=S)/N=C(\N)Nc2nc(C)c3cc(C)ccc3n2)c(C)c1 | i | i | ? | i | i
CCCCNC(=O)c1ccccc1C(=O)NCCCC | i | 1.1µM | i | i | i
Nc1cc(-c2ccc(Cl)cc2)nn1S(=O)(=O)c1cccc2nsnc12 | i | 22µM | i | i | i
N#C/C(=C/c1ccc(-c2ccc(Br)cc2)o1)C(=O)NC1CCCCC1 | i | i | i | i | i
COc1cccc(N2C(=O)CC(Nc3ccc(N4CCOCC4)cc3)C2=O)c1 (stereo not given) | i | i | i | i | i
Cc1ccc2sc(N(CCCN(C)C)C(=O)c3ccc(Br)s3)nc2c1C | ? | i | i | nt | 25µM
CN(C)C(=Nc1ccccc1)P(=S)(N(C)C)N(C)C | i | i | i | nt | i
Cc1ccc(S(=O)(=O)c2nnn(-c3ccc(F)c(Cl)c3)c2N)cc1 | i | nt | nt | nt | nt
COc1cccc2cc(S(=O)(=O)c3ccccc3)c(=Nc3ccc4c(c3)OCCO4)oc12 | i | 3.5µM | i | i | i
CN(C)c1cc2c3ccccc3n(C)c2cc1N | nt | nt | nt | nt | 3.5µM
CCSCC[C@H](N)C(=O)O | nt | nt | nt | i | nt
CCN(CC)S(=O)(=O)c1cccc(NC(=O)CN2C(=O)c3ccc([N+](=O)[O-])cc3C2=O)c1 | ? | 8.91µM | i | i | i
COc1ccc(S(=O)(=O)N(CC(=O)Nc2cc(Cl)ccc2C)Cc2ccccc2)cc1OC | i | nt | nt | nt | nt
COc1ccccc1-c1cn[nH]c1-c1ccc(OCc2ccc([N+](=O)[O-])cc2)cc1O | ? | i | i | i | i
COc1ccc(N2CC(NC(=O)CCc3ccccc3)CC2=O)cc1OC (stereo not given) | i | nt | nt | nt | nt
O=S(=O)(c1cccc(S(=O)(=O)N2CCOCC2)c1)N1CCCCCC1 | i | i | i | i | i
CC(=O)n1cc(/C=N/NC(=O)c2cccc(O)c2)c2ccccc21 | i | 11µM | i | i | i
Cc1c(C(=O)N2CCCC2)oc2c1-c1nn(CC(=O)NC(C)c3ccccc3)cc1CC2 (stereo not given) | i | nt | nt | nt | nt
CCOc1ccc(C2=NNC(c3cccnc3)=Nc3ccc(OC)cc32)cc1 | i | i | i | i | i
SMILES | AmpC detergent | AmpC inh no detg | SARS PLP yeast | NS1 function inh | AMA1 RON2 block
O=[N+]([O-])c1ccc(/C=N/NC(=S)Nc2ccc(Cl)cc2Cl)s1 | i | 14µM | i | i | i
O=C1CS(=O)(=O)N(Cc2cccc(F)c2)c2ccc(Br)cc21 | i | i | i | nt | i
COc1cc(OC)c(OC)cc1/C=N/N(C)c1ccccc1 | i | i | i | i | 32µM
Cc1ccccc1OCC(=O)OCC(=O)Nc1cc(S(=O)(=O)N2CCCCC2)ccc1Cl | ? | 31.6µM | i | nt | i
Cc1ccccc1C(=O)NC(NC(=S)Nc1ccc(S(N)(=O)=O)cc1)C(Cl)(Cl)Cl (stereo not given) | i | 20µM | i | i | i
O=C(CSc1oc(-c2ccco2)nc1S(=O)(=O)c1ccc(Br)cc1)c1ccccc1 | i | nt | nt | nt | nt
COc1ccc(S(=O)(=O)N(C)C)cc1NC(=O)Cc1c[nH]c2ccccc12 | i | 22µM | i | nt | i
CCOC(=O)/C=c1\s/c(=C\c2ccc(-c3ccccc3)cc2)c(=O)n1CC(=O)NCc1ccc2c(c1)OCO2 | i | ? | i | 11µM | i
Cc1ccc(NC(=O)CSc2nc(-c3ccco3)cc(C(F)(F)F)n2)c(C)c1 | i | nt | nt | nt | nt
CCN1CCN(C(=O)c2cc3c(=O)n(C)c4ccccc4c3n2C)CC1 | ? | 11µM | i | i | i
O=C(O)Cc1sc(Nc2cccc3ccccc23)nc1-c1ccc(Cl)cc1 | i | 7.9µM | i | i | i
CCOC(=O)C1=C(C)NC(C)=C(C(=O)OC)C1c1cccc([N+](=O)[O-])c1 (stereo not given) | i | i | i | i | i
O=C(CS(=O)(=O)c1c[nH]c2ccccc12)NC1CCCCC1 | i | 0.5µM | i | i | i
CC1=C(C(=O)NCc2ccccn2)C2(CCC(C)CC2)OC1=O (stereo not given) | ? | 2.8µM | i | i | i
COc1ccc(CCNC(=O)CCCn2nc(C)c3sc4ccccc4c3c2=O)cc1OC | i | nt | nt | nt | nt
Cc1ccccc1-c1csc(N)n1 | nt | nt | nt | nt | i
COCCCNC(=O)c1sc2nc(C)c(C(=O)Nc3ccc(C)cc3C)c(-c3ccccc3Cl)c2c1N | i | nt | nt | nt | nt
CCOC(=O)c1cc2c(=Cc3ccc(N(C)C)cc3)c3ccccc3n2[n+]1C | nt | nt | nt | nt | 20µM
COc1cc2c(cc1NC(=O)CSc1ccccc1)oc1ccccc12 | i | i | i | i | i
COc1ccccc1N1CCN(/N=C\c2sccc2C)CC1 | ? | i | i | nt | 13µM
CCOC(=O)c1ccc(NC(=O)C(C)Sc2nc(=O)cc(N)n2CCc2ccccc2)cc1 (stereo not given) | i | nt | nt | nt | nt
COc1cc(OC)c2c(-c3ccccc3)cc(=O)oc2c1C(CCN1CCOCC1)c1ccc(N(C)C)cc1 (stereo not given) | nt | i | i | nt | 28µM
C[n+]1c(-c2ccccc2)cc2c(=Cc3ccccc3)c3ccccc3n21 | nt | nt | nt | nt | 15.8µM
COc1cc2c(-c3ccccc3Cl)nc3c(c(C)nn3-c3ccccc3)c2cc1OC | i | nt | nt | nt | nt
Cc1ccc(SC2=C(Sc3ccc(C)cc3)C(=O)c3ccccc3C2=O)cc1 | i | i | i | i | ?
SMILES | AmpC detergent | AmpC inh no detg | SARS PLP yeast | NS1 function inh | AMA1 RON2 block
O=C(N/N=C/c1cccnc1)/C(=C\c1cccs1)NC(=O)c1ccccc1 | ? | i | i | i | i
O=C(CSc1ccsc1[N+](=O)[O-])Nc1cc(F)ccc1F | i | i | i | nt | i
COc1cc(OC)c(Nc2cc(C)nc3ncnn23)cc1Cl | i | nt | nt | nt | nt
Cc1ccc(C2=NN(C(=O)CSc3nc4ncc(Cl)cc4[nH]3)C(c3ccco3)C2)cc1 (stereo not given) | ? | 10µM | i | nt | i
O=C1c2ccccc2-c2onc3ccc(NCCCn4ccnc4)c1c23 | i | i | i | i | 24µM
CCc1cc2c(=O)c(-c3ccc4c(c3)OCO4)coc2c(CN(C)C)c1O | i | 25µM | i | i | i
O=C1C=C(O)c2c(O)cc(O)c(O)c2C1=O | nt | nt | nt | nt | 1µM
CCCCNc1nc2ccccc2n1CC(=O)Nc1c(C)cccc1CC | i | 20µM | i | i | i

Screens deposited in PubChem BioAssay by National Center for Advancing Translational Sciences (NCATS).
